Data on 22 compounds can be found in PubChem BioAssay (NCI).

Values joined by “and” are separate entries in the source; they are usually repeats but may differ in a detail not shown here. Identical values can stand only once. Compounds without any hit were thinned out: in the full panel of roughly 79,000, 15% have a hit. Some compounds were tested as several samples or in several runs, with calls that do not always agree. Active and inactive are the calls of the source. No stated cut-off is given here; in the data, active means growth inhibition above about 70%; inactive means the rest.

This assay in a line: NCI Yeast Anticancer Drug Screen. Data for the rad50 strain (AID 155).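 Further: 0% = growth of vehicle-only cultures of the same strain.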 The settings on record: S. cerevisiae rad50 strain growth inhibition; at 50.0 µM (retest, dose inferred, filed as 5.0); stronger effect = higher value. In a few lines: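 Genetically altered yeast (DNA repair pathway); compound treatment; growth inhibition vs vehicle ctrl.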
For `CCN(CC)CCC(=O)/C=C/c1ccccc1`, the growth inhibition is 95% (active).

Take `CC1(O)Cc2c(O)c3c(c(O)c2CC1O)C(=O)C=CC3=O` (configuration not stated): the growth inhibition was 51% (inactive).

On to `Cc1ccc2c(c1)C1(C)OC(C=CC1=O)O2` (configuration not stated), for which the growth inhibition is 100% (active).

Consider `Fc1cccc(CSC(=S)Nc2ccc(F)c(F)c2)c1`, for which the growth inhibition is 99% (active).

Turning to `CCN(CCO)CCNc1ccc(C)c2sc3ccccc3c(=O)c12`, the growth inhibition is 98% (active).

Take `Cc1n(-c2ccccc2)c2c([n+]1Cc1ccc([N+](=O)[O-])cc1)C(=O)c1ccccc1C2=O`: the growth inhibition is 97% (active).

`CC(=O)OC1COC(n2c(N)c(C#N)c(-c3ccccc3)c(C#N)c2=S)C(OC(C)=O)C1OC(C)=O` (configuration not stated): the growth inhibition is 3% (inactive) and 74% (active).

Take `O=c1[nH]c2cc([N+](=O)[O-])ccc2nc1/C=C(\O)c1ccc([N+](=O)[O-])cc1`: the growth inhibition was 86% (active).

Take `Cc1n(Cc2ccccc2)c2c([n+]1C)C(=O)c1ccccc1C2=O`: the growth inhibition is 97% (active).

Turning to `CS(=O)(=O)OCCN(CCOS(C)(=O)=O)c1ccc(C=Nc2ccc(-c3csc(Cc4ccccc4)n3)cc2)c(Cl)c1`, the growth inhibition was 95% (active).

Take `CCCCCCCCCCS(=O)CC(CO)NC(=O)/C=C/c1c(C)[nH]c(=O)[nH]c1=O` (configuration not stated): the growth inhibition was 93% (active).

For the compound `C/C(=N\O)c1cc(Br)cc([N+](=O)[O-])c1O`, the growth inhibition was 14% (inactive).

For the compound `COc1cc2c(c(OC)c1OC)-c1ccc(SC)c(=O)cc1C(NC(=O)c1ccccc1)CC2` (configuration not stated), the growth inhibition is 65% (inactive).

Regarding `COc1cccc2c1C(=O)c1c(O)c3c(c(O)c1C2=O)C[C@@](O)(C(C)=O)C[C@@H]3OC1CC(O)C(O)C(C)O1` (some centres not stated), the growth inhibition was 95% (active).

For the compound `CCCCCCCc1c(Cl)nc(Cl)nc1Cl`, the growth inhibition is 92% (active).

Consider `O=C1/C(=C/c2ccc(Cl)cc2)CNC/C1=C\c1ccc(Cl)cc1`, for which the growth inhibition is 79% (active) and 71% (active).

For `O=C1C(Cl)=C(N2CCN(C3=C(Cl)C(=O)c4ccccc4C3=O)CC2)C(=O)c2ccccc21`, the growth inhibition was 98% (active).

`O=C1c2ccccc2-n2c1nc1ccccc1c2=O`: the growth inhibition was 83% (active).

With `Nc1ccc(Cn2ccc3c4c(N)nc(N)nc4ccc32)cc1`, the growth inhibition was 83% (active).

For the compound `Nc1nc(N)c2c(Cl)c(CNc3ccc(Cl)c(Cl)c3)ccc2n1`, the growth inhibition was 98% (active).

In the case of `Cc1cc(NCCCCCCCNc2cc(C)nc3cc([N+](=O)[O-])ccc23)c2ccc([N+](=O)[O-])cc2n1`, the growth inhibition is 87% (active).

`CCCCCCCCCCCCCCCCCC(=O)NCCO`: the growth inhibition was -6% (inactive).
